This is an account of results in PMC7862700, “An all-to-all approach to the identification of sequence-specific readers for epigenetic DNA modifications on cytosine”.

Assay in all cases: DAPPL (digital affinity profiling via proximity ligation, sequencing); 10 mM Tris-HCl pH 7.5, 50 mM NaCl, 1 mM DTT, 4% glycerol, room temperature, 30 min; GST-TFs on glutathione beads, 16-mer random dsDNA library, 0.1% formaldehyde crosslink after washing; high values mean tight binding
Settings in all cases: protein: recombinant; tags: N-terminal GST; dsDNA, one strand shown

One assay concerns the target T1, FLI1 (Homo sapiens, UniProt Q01543 1-452).
T1 sequence: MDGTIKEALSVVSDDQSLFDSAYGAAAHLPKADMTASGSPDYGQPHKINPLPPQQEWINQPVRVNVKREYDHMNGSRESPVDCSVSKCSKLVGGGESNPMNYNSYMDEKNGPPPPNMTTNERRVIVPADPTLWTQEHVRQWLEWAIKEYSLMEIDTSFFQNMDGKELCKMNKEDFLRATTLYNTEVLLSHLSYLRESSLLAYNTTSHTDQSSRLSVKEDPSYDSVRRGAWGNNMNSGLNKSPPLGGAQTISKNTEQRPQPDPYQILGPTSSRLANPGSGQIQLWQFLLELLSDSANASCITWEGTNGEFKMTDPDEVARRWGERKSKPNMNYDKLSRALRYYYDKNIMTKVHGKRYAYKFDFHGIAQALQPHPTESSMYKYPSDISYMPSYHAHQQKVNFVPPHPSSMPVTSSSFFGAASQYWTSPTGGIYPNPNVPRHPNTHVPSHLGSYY
The gist of the method:
(§1)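 Human transcription factors were made in yeast as GST fusions, captured on glutathione beads and barcoded with DNA. With a tag-only sample included, the pool was incubated with 200 nmole of a random double-stranded 16-mer DNA library in Tris/NaCl/DTT/glycerol buffer at room temperature for 30 min, then crosslinked with 0.1% formaldehyde after washing, ligated by proximity, amplified and sequenced. For binding signal, each hexamer's read frequency for a factor is divided by its frequency for the tag-only sample.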

In a further assay the target is T2, ELK1 (Homo sapiens, UniProt P19419 1-428).
T2 sequence: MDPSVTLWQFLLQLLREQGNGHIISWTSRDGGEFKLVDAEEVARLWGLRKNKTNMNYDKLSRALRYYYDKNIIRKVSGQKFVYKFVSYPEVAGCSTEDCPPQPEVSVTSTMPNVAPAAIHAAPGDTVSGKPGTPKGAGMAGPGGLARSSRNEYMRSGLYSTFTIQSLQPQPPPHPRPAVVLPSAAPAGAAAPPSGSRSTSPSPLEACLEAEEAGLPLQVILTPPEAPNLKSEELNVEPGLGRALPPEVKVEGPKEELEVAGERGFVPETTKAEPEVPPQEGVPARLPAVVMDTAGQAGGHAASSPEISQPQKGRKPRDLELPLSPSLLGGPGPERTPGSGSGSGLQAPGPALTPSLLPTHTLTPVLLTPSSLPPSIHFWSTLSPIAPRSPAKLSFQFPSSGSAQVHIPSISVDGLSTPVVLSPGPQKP
Put shortly:
as §1

The target in the next assay is T3, GABPA (Homo sapiens, UniProt Q06546 1-454).
T3 sequence: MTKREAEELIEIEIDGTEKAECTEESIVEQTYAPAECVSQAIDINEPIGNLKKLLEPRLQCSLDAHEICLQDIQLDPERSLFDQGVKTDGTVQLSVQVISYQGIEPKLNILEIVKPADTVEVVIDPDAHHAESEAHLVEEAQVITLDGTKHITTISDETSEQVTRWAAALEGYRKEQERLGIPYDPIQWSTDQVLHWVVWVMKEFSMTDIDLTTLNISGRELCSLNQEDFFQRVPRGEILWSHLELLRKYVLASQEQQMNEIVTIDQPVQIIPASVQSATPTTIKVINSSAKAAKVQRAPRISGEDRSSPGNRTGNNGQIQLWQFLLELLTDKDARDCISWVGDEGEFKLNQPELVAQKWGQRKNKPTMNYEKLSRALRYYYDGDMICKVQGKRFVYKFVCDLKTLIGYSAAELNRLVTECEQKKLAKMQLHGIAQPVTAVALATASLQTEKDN
Put shortly: as §1

The next assay concerns the target T4, ERG (Homo sapiens, UniProt P11308 1-479).
T4 sequence: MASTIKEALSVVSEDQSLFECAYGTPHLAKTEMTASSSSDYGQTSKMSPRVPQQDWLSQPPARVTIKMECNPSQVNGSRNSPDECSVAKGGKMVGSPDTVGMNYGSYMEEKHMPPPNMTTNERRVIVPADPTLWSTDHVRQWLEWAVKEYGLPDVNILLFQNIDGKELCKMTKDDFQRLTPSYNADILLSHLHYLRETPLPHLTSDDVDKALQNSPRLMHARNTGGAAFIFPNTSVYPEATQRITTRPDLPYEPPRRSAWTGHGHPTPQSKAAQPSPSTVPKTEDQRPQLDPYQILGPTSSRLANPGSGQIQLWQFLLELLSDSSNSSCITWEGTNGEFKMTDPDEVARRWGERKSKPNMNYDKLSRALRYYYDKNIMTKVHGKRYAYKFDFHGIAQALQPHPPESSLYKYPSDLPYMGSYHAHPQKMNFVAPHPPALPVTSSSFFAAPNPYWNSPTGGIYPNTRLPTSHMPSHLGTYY
Put shortly:
as §1

For a further assay, the target named is ELF1 (Homo sapiens, UniProt P32519 1-619). The gist of the method:
as §1

A further assay concerns the target T5, EHF (Homo sapiens, UniProt Q9NZC4 1-300).
T5 sequence: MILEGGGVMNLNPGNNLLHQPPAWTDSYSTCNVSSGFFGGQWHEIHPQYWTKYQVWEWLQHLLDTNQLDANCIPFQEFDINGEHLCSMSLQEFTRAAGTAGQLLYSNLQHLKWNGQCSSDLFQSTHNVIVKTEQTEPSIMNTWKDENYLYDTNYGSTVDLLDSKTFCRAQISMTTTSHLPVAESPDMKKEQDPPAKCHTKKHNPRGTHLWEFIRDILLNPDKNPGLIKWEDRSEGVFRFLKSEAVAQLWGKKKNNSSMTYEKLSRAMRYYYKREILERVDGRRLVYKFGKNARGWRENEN
The gist of the method:
as §1

For a further assay, the target named is SPI1 (Homo sapiens, UniProt P17947 1-270). The gist of the method:
as §1

The target of the next assay is SPIB (Homo sapiens, UniProt Q01892 1-262). Put shortly:
as §1

The target in a further assay is T6, ELK3 (Homo sapiens, UniProt P41970 1-407).
T6 sequence: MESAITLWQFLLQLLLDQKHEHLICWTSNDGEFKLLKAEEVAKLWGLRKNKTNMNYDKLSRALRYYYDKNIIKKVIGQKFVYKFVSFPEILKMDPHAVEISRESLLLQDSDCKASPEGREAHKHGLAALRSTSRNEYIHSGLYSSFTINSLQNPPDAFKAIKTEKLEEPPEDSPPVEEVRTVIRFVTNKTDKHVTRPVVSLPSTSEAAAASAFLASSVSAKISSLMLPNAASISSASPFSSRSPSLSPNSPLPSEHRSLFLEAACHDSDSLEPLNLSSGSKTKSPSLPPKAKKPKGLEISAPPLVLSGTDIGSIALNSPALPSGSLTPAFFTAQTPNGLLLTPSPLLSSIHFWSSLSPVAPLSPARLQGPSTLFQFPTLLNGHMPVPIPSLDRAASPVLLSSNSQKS
The gist of the method:
as §1

Chain of ELF1 (P32519 whole entry): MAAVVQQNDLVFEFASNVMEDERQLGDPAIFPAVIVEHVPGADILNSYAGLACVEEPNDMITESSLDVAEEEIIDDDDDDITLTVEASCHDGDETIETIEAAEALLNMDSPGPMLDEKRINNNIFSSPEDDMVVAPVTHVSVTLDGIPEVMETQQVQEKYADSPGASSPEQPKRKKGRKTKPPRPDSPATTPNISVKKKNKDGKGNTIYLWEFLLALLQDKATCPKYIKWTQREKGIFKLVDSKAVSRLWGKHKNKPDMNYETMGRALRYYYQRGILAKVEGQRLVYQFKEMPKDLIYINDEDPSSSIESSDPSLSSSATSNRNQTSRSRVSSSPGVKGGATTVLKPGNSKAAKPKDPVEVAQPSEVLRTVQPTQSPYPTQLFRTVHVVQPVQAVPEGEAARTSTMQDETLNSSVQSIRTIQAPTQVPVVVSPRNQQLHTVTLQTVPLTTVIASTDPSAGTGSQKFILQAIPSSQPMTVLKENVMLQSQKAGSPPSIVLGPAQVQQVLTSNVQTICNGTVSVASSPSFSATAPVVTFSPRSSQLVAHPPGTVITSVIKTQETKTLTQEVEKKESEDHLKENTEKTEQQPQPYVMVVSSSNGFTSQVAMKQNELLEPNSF
Chain of SPIB (Q01892 whole entry): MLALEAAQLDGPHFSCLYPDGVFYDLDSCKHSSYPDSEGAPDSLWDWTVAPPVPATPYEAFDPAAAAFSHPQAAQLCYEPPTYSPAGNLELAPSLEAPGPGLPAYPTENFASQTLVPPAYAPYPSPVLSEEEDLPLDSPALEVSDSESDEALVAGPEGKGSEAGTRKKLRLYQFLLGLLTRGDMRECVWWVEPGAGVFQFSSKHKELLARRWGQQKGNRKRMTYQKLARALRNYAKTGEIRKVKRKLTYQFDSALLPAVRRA

With ACTGCG, the binding signal with FLI1 is 1.24 fold enrichment (6-mer frequency, TF over GST control); in the assay with ELK1 it was 1.32 fold enrichment (6-mer frequency, TF over GST control); in the assay with GABPA it was 1.26 fold enrichment (6-mer frequency, TF over GST control); with ERG, 1.26 fold enrichment (6-mer frequency, TF over GST control); with ELF1 it was 1.35 fold enrichment (6-mer frequency, TF over GST control); with EHF it was 1.37 fold enrichment (6-mer frequency, TF over GST control). Further, the binding signal with SPI1 is 1.33 fold enrichment (6-mer frequency, TF over GST control); in the assay with SPIB, 1.3 fold enrichment (6-mer frequency, TF over GST control); in the assay with ELK3, 1.25 fold enrichment (6-mer frequency, TF over GST control).
On to CCTATT, for which the binding signal with FLI1 is 1.47 fold enrichment (6-mer frequency, TF over GST control); in the assay with ELK1, 1.55 fold enrichment (6-mer frequency, TF over GST control); with GABPA, 1.49 fold enrichment (6-mer frequency, TF over GST control); with ERG, 1.53 fold enrichment (6-mer frequency, TF over GST control); with ELF1 it was 1.56 fold enrichment (6-mer frequency, TF over GST control); with EHF, 1.64 fold enrichment (6-mer frequency, TF over GST control). The binding signal in the assay with SPI1 is 1.55 fold enrichment (6-mer frequency, TF over GST control); with SPIB, 1.44 fold enrichment (6-mer frequency, TF over GST control); with ELK3 it was 1.4 fold enrichment (6-mer frequency, TF over GST control).
As to CTTGGC, the binding signal with FLI1 was 1.19 fold enrichment (6-mer frequency, TF over GST control); with ELK1 it was 1.23 fold enrichment (6-mer frequency, TF over GST control); in the assay with GABPA, 1.25 fold enrichment (6-mer frequency, TF over GST control); with ERG it was 1.12 fold enrichment (6-mer frequency, TF over GST control); in the assay with ELF1, 1.14 fold enrichment (6-mer frequency, TF over GST control); with EHF, 1.22 fold enrichment (6-mer frequency, TF over GST control). The binding signal is 1.18 fold enrichment (6-mer frequency, TF over GST control) in the assay with SPI1; 1.2 fold enrichment (6-mer frequency, TF over GST control) with SPIB; 1.18 fold enrichment (6-mer frequency, TF over GST control) with ELK3.
In the case of ATCACA, the binding signal with FLI1 is 1.06 fold enrichment (6-mer frequency, TF over GST control); in the assay with ELK1, 1.09 fold enrichment (6-mer frequency, TF over GST control); with GABPA, 1.11 fold enrichment (6-mer frequency, TF over GST control); with ERG, 1.02 fold enrichment (6-mer frequency, TF over GST control); with ELF1 it was 1.13 fold enrichment (6-mer frequency, TF over GST control); with EHF, 1.04 fold enrichment (6-mer frequency, TF over GST control). Further, the binding signal with SPI1 was 1.06 fold enrichment (6-mer frequency, TF over GST control); with SPIB, 1.02 fold enrichment (6-mer frequency, TF over GST control); in the assay with ELK3, 1.13 fold enrichment (6-mer frequency, TF over GST control).
For the sequence TCCGTT, the binding signal with FLI1 was 1.44 fold enrichment (6-mer frequency, TF over GST control); in the assay with ELK1 it was 1.61 fold enrichment (6-mer frequency, TF over GST control); in the assay with GABPA it was 1.42 fold enrichment (6-mer frequency, TF over GST control); in the assay with ERG, 1.68 fold enrichment (6-mer frequency, TF over GST control); in the assay with ELF1, 1.34 fold enrichment (6-mer frequency, TF over GST control); with EHF it was 1.4 fold enrichment (6-mer frequency, TF over GST control). Further, the binding signal was 1.53 fold enrichment (6-mer frequency, TF over GST control) with SPI1; 1.53 fold enrichment (6-mer frequency, TF over GST control) with SPIB; 1.54 fold enrichment (6-mer frequency, TF over GST control) in the assay with ELK3.
For the sequence GCTACC, the binding signal with FLI1 is 1.18 fold enrichment (6-mer frequency, TF over GST control); with ELK1, 1.27 fold enrichment (6-mer frequency, TF over GST control); in the assay with GABPA, 1.25 fold enrichment (6-mer frequency, TF over GST control); in the assay with ERG it was 1.26 fold enrichment (6-mer frequency, TF over GST control); with ELF1, 1.29 fold enrichment (6-mer frequency, TF over GST control); with EHF, 1.09 fold enrichment (6-mer frequency, TF over GST control). For the same sequence, the binding signal with SPI1 was 1.11 fold enrichment (6-mer frequency, TF over GST control); with SPIB, 1.28 fold enrichment (6-mer frequency, TF over GST control); in the assay with ELK3, 1.39 fold enrichment (6-mer frequency, TF over GST control).
Turning to GCCAAT, the binding signal with FLI1 was 1.1 fold enrichment (6-mer frequency, TF over GST control); with ELK1, 1.02 fold enrichment (6-mer frequency, TF over GST control); with GABPA, 1.05 fold enrichment (6-mer frequency, TF over GST control); with ERG it was 1 fold enrichment (6-mer frequency, TF over GST control); with ELF1 it was 1.04 fold enrichment (6-mer frequency, TF over GST control); with EHF, 1.03 fold enrichment (6-mer frequency, TF over GST control). Also, the binding signal was 1.01 fold enrichment (6-mer frequency, TF over GST control) in the assay with SPI1; 1.07 fold enrichment (6-mer frequency, TF over GST control) with SPIB; 1.11 fold enrichment (6-mer frequency, TF over GST control) with ELK3.
